This is an account of results in PubChem BioAssay (NCI).

Test systems include NCI-H23 lung; NCI-H226 lung; NCI-H322M lung; HOP-62 NSCLC; NCI-H460 lung; HOP-92 NSCLC; NCI-H522 lung; A549/ATCC NSCLC; 786-0 renal; COLO 205 colon; DU-145 prostate; K-562 leukemia; MALME-3M melanoma; MDA-MB-231 breast; RXF 393 renal; SF-268 CNS; SF-295 CNS; SF-539 CNS; UACC-257 melanoma; M14 melanoma.
Holding throughout (test): NCI-60 one-dose screen, 48 h (100 = growth as untreated, 0 = no growth, -100 = all killed)
Conditions in all cases: 10 µM unless noted

Compounds without any hit were thinned out: in the full panel of roughly 83,000, 20% have a hit.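 Compound tested at a single concentration for 48 hours in 96-well plates; a percent growth value below 10 was scored as active.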 Unmarked numbers belong to inactive results. Calls of active or inactive are those of the source.

Regarding `CCN(CC)CCCC(Nc1c2ccc(Cl)cc2nc2ccc(OC)cc12)c1ccncc1` (stereo not given), the growth with NCI-H23 lung was 80.7%; in the test with NCI-H226 lung, 94.5%; in the test on NCI-H322M lung it was 65.4%; with HOP-62 NSCLC, 83.4%; in the test on NCI-H460 lung, 66%; with HOP-92 NSCLC it was 65.7%. For the same compound, the growth in the test on NCI-H522 lung is 83.3%; with A549/ATCC NSCLC, 74.4%; in the test on 786-0 renal, 62.7%; in the test with COLO 205 colon it was 69.8%; with DU-145 prostate it was 70.6%; in the test on K-562 leukemia it was 32.6%. Moreover, the growth in the test on MALME-3M melanoma is 76.7%; in the test on MDA-MB-231 breast it was 59.3%; in the test on RXF 393 renal it was 65.4%; in the test on SF-268 CNS, 77.8%; in the test with SF-295 CNS, 89.9%; with SF-539 CNS it was 62.9%. Moreover, the growth in the test with UACC-257 melanoma was 114%; in the test with M14 melanoma, 113%.

Turning to `COc1cc(C(=O)n2nc(NCCCc3ccccc3)c3cc(N)ccc32)cc(OC)c1OC`, the growth was 92.8% with NCI-H23 lung; 89.7% with NCI-H226 lung; 106% in the test with NCI-H322M lung; 93.5% with HOP-62 NSCLC; 102% with NCI-H460 lung; 88.9% with HOP-92 NSCLC. The growth in the test with NCI-H522 lung is 74.6%; with A549/ATCC NSCLC, 93.3%; in the test with 786-0 renal it was 96.1%; in the test on COLO 205 colon, 113%; with DU-145 prostate it was 106%; in the test on K-562 leukemia, 88.9%. Besides, the growth in the test with MALME-3M melanoma is 100%; in the test with MDA-MB-231 breast, 83.1%; in the test on RXF 393 renal, 101%; in the test on SF-268 CNS it was 96.7%; in the test with SF-295 CNS, 81%; in the test with SF-539 CNS it was 93.1%. Further, the values for the growth in the test on UACC-257 melanoma and in the test with M14 melanoma were 120% and 93.6%, respectively.

With `CC(C)(C#N)c1cc(C(=O)Nc2cc(Nc3ncccc3-c3ncnc4nc[nH]c34)ccc2F)cc(C(F)(F)F)c1`, the growth in the test with NCI-H23 lung was 24.3%; with NCI-H226 lung, 41.8%; with NCI-H322M lung, 67.2%; in the test on HOP-62 NSCLC, 45.7%; in the test on NCI-H460 lung it was 35.9%; with HOP-92 NSCLC it was -5.84% (active). Also, the growth was 62% in the test on NCI-H522 lung; 49.7% in the test with A549/ATCC NSCLC; 64% with 786-0 renal; 11.9% in the test on COLO 205 colon; 66% with DU-145 prostate; 5.56% (active) in the test on K-562 leukemia. Besides, the growth with MALME-3M melanoma was 2.06% (active); in the test on MDA-MB-231 breast, 18.3%; with RXF 393 renal, 91.7%; with SF-268 CNS, 66.2%; with SF-295 CNS, 74.5%; with SF-539 CNS, 32.1%. In addition, the growth was 12% with UACC-257 melanoma and 6.18% (active) in the test with M14 melanoma.

Turning to `COc1ccc(C(=O)/C=C/Nc2cc(-c3ccccc3)nn2-c2ccccc2)cc1`, the growth with NCI-H23 lung was 90%; with NCI-H226 lung it was 79.8%; in the test with NCI-H322M lung it was 93.2%; in the test with HOP-62 NSCLC, 102%; in the test on NCI-H460 lung, 98%; in the test on HOP-92 NSCLC it was 80.8%. The growth was 82.7% with NCI-H522 lung; 91.4% in the test with A549/ATCC NSCLC; 89% with 786-0 renal; 110% with COLO 205 colon; 99.7% with DU-145 prostate; 80.8% with K-562 leukemia. Also, the growth in the test on MALME-3M melanoma is 100%; in the test with MDA-MB-231 breast it was 93.4%; in the test on RXF 393 renal, 85.5%; with SF-268 CNS, 90.2%; in the test with SF-295 CNS, 95.2%; in the test with SF-539 CNS, 95.2%. Moreover, the values for the growth in the test with UACC-257 melanoma and with M14 melanoma were 90.8% and 93%, respectively.

With `O=CN1N=C(c2cccc(Nc3ccncc3)c2)CC1c1ccc2c(c1)OCO2` (stereo not given), the growth in the test on NCI-H23 lung was 89.7%; in the test on NCI-H226 lung it was 85.7%; with NCI-H322M lung, 99.4%; in the test with HOP-62 NSCLC, 80.2%; in the test with NCI-H460 lung, 105%; in the test with HOP-92 NSCLC, 73.4%. The growth in the test with NCI-H522 lung was 83.3%; in the test with A549/ATCC NSCLC it was 83.8%; in the test with 786-0 renal, 95.3%; in the test with COLO 205 colon it was 113%; in the test on DU-145 prostate it was 104%; with K-562 leukemia, 64.7%. The growth was 86.7% with MALME-3M melanoma; 103% in the test with MDA-MB-231 breast; 100% with RXF 393 renal; 91.9% in the test with SF-268 CNS; 91.9% with SF-295 CNS; 95.3% in the test on SF-539 CNS. For the same compound, the figures for the growth in the test with UACC-257 melanoma and in the test on M14 melanoma were 80.1% and 96.4%, respectively.

Consider `COc1ccc(S(=O)(=O)Oc2ccc(-c3sc4cc(OS(=O)(=O)c5ccc(OC)cc5)ccc4c3C(=O)c3ccc(OCCN4CCCCC4)cc3)cc2)cc1`, for which the growth in the test on NCI-H23 lung is 104%; with NCI-H226 lung, 104%; in the test on NCI-H322M lung, 98.5%; in the test on HOP-62 NSCLC, 95.8%; with NCI-H460 lung, 105%; in the test on HOP-92 NSCLC, 108%. Moreover, the growth in the test on NCI-H522 lung was 91.4%; in the test with A549/ATCC NSCLC, 88.2%; in the test on 786-0 renal it was 93%; in the test with COLO 205 colon, 109%; in the test on DU-145 prostate, 107%; in the test on K-562 leukemia, 103%. The growth was 92.3% in the test with MALME-3M melanoma; 108% in the test with MDA-MB-231 breast; 110% in the test with RXF 393 renal; 102% with SF-268 CNS; 93.2% in the test with SF-295 CNS; 95.2% in the test with SF-539 CNS. Further, the values for the growth in the test on UACC-257 melanoma and with M14 melanoma were 93% and 105%, respectively.

For `CC(=O)c1c(/C=C/c2ccc(C)cc2)c2ccccc2[nH]c1=O`, the growth was 86.5% with NCI-H23 lung; 63% in the test with NCI-H226 lung; 91.2% with NCI-H322M lung; 89.4% in the test with HOP-62 NSCLC; 91.3% in the test on NCI-H460 lung; 73.1% in the test on HOP-92 NSCLC. Also, the growth in the test with NCI-H522 lung is 84.6%; in the test with A549/ATCC NSCLC it was 85.4%; in the test with 786-0 renal, 97.8%; with COLO 205 colon, 105%; with DU-145 prostate it was 94.9%; with K-562 leukemia, 90.6%. In addition, the growth is 121% in the test with MALME-3M melanoma; 91.7% in the test with MDA-MB-231 breast; 104% in the test with RXF 393 renal; 75.5% in the test with SF-268 CNS; 103% with SF-295 CNS; 86.2% with SF-539 CNS. Also, the growth is 81.1% in the test with UACC-257 melanoma and 104% in the test on M14 melanoma.

For the compound `O=C1/C(=C/c2cccc([N+](=O)[O-])c2)COc2ccc(O)c(O)c21`, the growth was -27.4% (active) with NCI-H23 lung; 81.5% with NCI-H226 lung; 28.7% with NCI-H322M lung; -31.3% (active) in the test on HOP-62 NSCLC; 4.3% (active) in the test with NCI-H460 lung; -43.1% (active) in the test with HOP-92 NSCLC. Also, the growth was -71.3% (active) in the test on NCI-H522 lung; 9.74% (active) in the test on A549/ATCC NSCLC; -87.9% (active) with 786-0 renal; -18.2% (active) in the test with COLO 205 colon; 2.4% (active) with DU-145 prostate; 6.45% (active) in the test on K-562 leukemia. The growth in the test on MALME-3M melanoma was -53.3% (active); in the test on MDA-MB-231 breast, -76.9% (active); in the test with RXF 393 renal, -81.3% (active); with SF-268 CNS, -4.32% (active); in the test on SF-295 CNS, 58.6%; in the test with SF-539 CNS, -89.1% (active). The growth in the test on UACC-257 melanoma was 3.37% (active); in the test with M14 melanoma, -63.9% (active).
